HT1080NT lethal: qHTS for induction of synthetic lethality in tumor cells producing 2HG: qHTS for the HT-1080-NT fibrosarcoma cell line. HT-1080-NT fibrosarcoma viability, CellTiter-Glo ATP luminescence, 48 h. Potency, µM (series often up to 46.1 µM), inactives show top-dose activity, negative = less viability, usual class: cytotoxic. 360,000 tested, 1.6% active;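 further: NT is the 2HG producing partner of a matched IDH1 knockdown line; potency means the concentration at half of the fitted maximal effect; 0% = DMSO-treated cells and -100% = media-only wells without cells; nearly all actives have a fitted effect of over 55% in size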
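750 cells/well, RPMI + 5% FBS; 2 h settle, compound pin-transfer, 48 h at 37 degrees C. CellTiter-Glo 10 min RT, luminescence. Normalized to DMSO and media-only wells.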
HT1080 IDH1KD tx: qHTS for induction of synthetic lethality in tumor cells producing 2HG: qHTS for the HT-1080-IDH1KD cell line; HT-1080 IDH1 knockdown viability, ATP luminescence, 48 h; Potency, µM (doses to about 46.1 µM), for inactives: at the highest dose activity, negative = toxicity, usual class: cytotoxic; 360,000 tested, 2% active; AID 686971, 2013;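 further: potency means the concentration at half of the fitted maximal effect; 0% = DMSO wells and -100% = cell-free medium wells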
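CellTiter-Glo luminescence after 48 h compound exposure at 37 degrees C of IDH1-knockdown HT-1080 cells in 5% FBS RPMI. %Activity scaled between DMSO wells and cell-free media wells, with curves fitted and assigned curve classes.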
TDP1 cell CPT: qHTS for Inhibitors of human tyrosyl-DNA phosphodiesterase 1 (TDP1): qHTS in cells in presence of CPT. Potency, µM (top dose mostly 46.2 µM), without a hit: top-dose activity change, negative = growth inhibition, actives largely listed as inhibitors. 420,000 tested, 12% active. chicken DT40 Tdp1-/-;hTDP1 cells + 20 nM CPT, ATP luminescence, 48 h; further: potency means the concentration at half of the fitted maximal effect; nearly all actives have a fitted effect of over 55% in size
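Chicken DT40 Tdp1-/- cells complemented with human TDP1, 400 cells/well, exposed to compounds plus 20 nM camptothecin for at least 48 h at 37 C; viability read as ATP content by CellTiter-Glo luminescence.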
IL-1B inflam inh: qHTS for Inhibitors of Inflammasome Signaling: IL-1-beta AlphaLISA Primary Screen. AID 743279, 2014. activity change, % at 57.5 µM. THP-1 LPS/ATP IL-1B secretion, AlphaLISA, 16 h; stronger effect = lower value. 360,000 tested, 4.7% active; in the data active means activity change below about -50%; inconclusive means mostly about -30% to -49%
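THP-1 cells pretreated 1 hr with compounds (up to 57.5 uM final), then stimulated with LPS (250 ng/mL final) plus ATP (1.25 mM final); secreted IL-1B measured by AlphaLISA after 16 hr, decreased signal indicating inhibition.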
TDP1 cell noCPT: qHTS for Inhibitors of human tyrosyl-DNA phosphodiesterase 1 (TDP1): qHTS in cells in absence of CPT. DT40 Tdp1-/- hTDP1 cells, no CPT, ATP luminescence, 48 h. Potency, µM (series often up to 46.2 µM), inactives show at the highest dose activity change, negative = growth inhibition, hits mostly inhibitors. 420,000 tested, 15% active; further: potency means the concentration at half of the fitted maximal effect; nearly all actives have a fitted effect of over 55% in size
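Growth kinetics read by CellTiter-Glo luminescence after ≥48 hr at 37 °C. Cells: DT40 Tdp1-/- stably carrying human TDP1, 400 per well, compound exposure in the absence of CPT (DMSO vehicle).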
ELG1 repair inh: qHTS screen for small molecules that inhibit ELG1-dependent DNA repair in human embryonic kidney (HEK293T) cells expressing luciferase-tagged ELG1; HEK293T ELG1-luciferase reporter, luminescence, 16 h; DNA damage induced by 5-fluorouridine; Potency, µM (series often up to 46.1 µM), for the others: top-dose activity change, negative = inhibition, most hits filed as inhibitors; 330,000 tested, 2.3% active; further: potency means the concentration at half of the fitted maximal effect; nearly all actives have a fitted effect of over 55% in size
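5-Fluorouridine DNA damage + compound/DMSO, 2,000 cells/well, 16 h, 37 °C/5% CO2. ONE-Glo, 30 min RT, luminescence. Readout = decrease in reporter signal.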
The depositor's hits bear a star; ? = inconclusive; . = no result shown; [ ] = remark or other dose. A selection: hits, their analogues and other compounds. The true share with any hit is near 19%. Unless noted, the call rests on the fitted dose curve; in most records, active means well fitted curve in the direction sought with a large enough effect; inconclusive means small, poorly fitted or top-dose-only effect, or another doubt; inactive means no such curve, though single readings can be large; an effect the other way counts as inactive or inconclusive. Unless noted, on the % scale 0 is the no-effect control and ±100 the full control effect.

SMILES	HT1080NT lethal	HT1080 IDH1KD tx	TDP1 cell CPT	IL-1B inflam inh	TDP1 cell noCPT	ELG1 repair inh
CN(C)S(=O)(=O)c1cccc(-c2csc(=Nc3ccccc3)n2CCCN2CCOCC2)c1	-13%	-16%	?	-25	?	?
Cc1ccccc1-c1nn2c(=O)cc(CN3CCN(C(=O)c4ccccc4Br)CC3)nc2s1	.	.	-18%	.	?	.
N#Cc1ccc(-c2ccccc2)nc1SCC(=O)c1cc2ccccc2oc1=O	?	?	23µM*	10	?	20%
O=C(NCc1cccs1)c1ccc(Cn2c(SCc3cccc(F)c3)nc3cccnc32)cc1	.	.	26µM*	.	18µM*	.
CCN(CC(=O)Nc1cc(Cl)ccc1C)C(=O)CCS(=O)(=O)c1ccc(Cl)cc1	4%	1%	18µM*	-29	?	-15%
O=C(NCc1ccccc1)NC1COc2ccccc2C1 (centres undefined)	.	.	12%	.	-5%	.
CC#CC[N+](C)(C)CCCCCCCCCCCC	23µM*	23µM*	0.58µM*	0	0.46µM*	-20%
CCOC(=O)C(=O)NNc1ccccc1C	0%	2%	19%	16	-2%	-1%
CCOc1ccc(N(C)S(=O)(=O)c2cc(-c3cc(C)no3)ccc2CC)cc1	-22%	-20%	?	0	18µM*	?
CCCOc1ncnc2c1sc1nc3c(cc12)COC(C)(C)C3	19%	12%	?	-15	?	?
CCCc1ccc(C(=O)NC(=O)c2ccccc2O)cc1	?	?	2.3µM*	34	2.9µM*	?
CN(C)c1ccc(C=c2c3cc([N+](=O)[O-])ccc3n3c2cc(-c2ccccc2)[n+]3C)cc1	?	10µM*	2.9µM*	-115*	2.6µM*	.
COc1ccc(S(=O)(=O)N2CCN(CC(=O)c3ccc(O)c(O)c3)CC2)cc1	0%	-17%	?	21	?	6%
COc1ccc(S(=O)(=O)Nc2cccc(-c3ccc(N4CCCCCC4)nn3)c2)cc1OC	-6%	-5%	?	-8	?	18%
Cc1c(C(c2ccc(F)cc2)c2c(C)n(C)n(-c3ccccc3)c2=O)c(=O)n(-c2ccccc2)n1C	5%	2%	-13%	8	-20%	-5%
COC(CNC(=O)c1ccc2nc(-c3ccccc3)c(-c3ccccc3)nc2c1)OC	-3%	-7%	?	?	12µM*	?
Cc1ccc(NC(=O)CCn2nc(-c3ccccc3)c3ccccc3c2=O)c(C)c1	.	.	21µM*	.	?	.
CC(C)C(C(=O)NCc1ccccc1)N(C)Cc1ccc(Cl)c(Cl)c1 (centres undefined)	?	?	?	0	?	.
COc1cc(C2N=C(N)Nc3nc4ccccc4n32)ccc1OCC(=O)O (centres undefined)	.	.	4%	.	3%	.
CCC(CC)C(=O)NC1CC(=O)N(c2ccc3c(c2)OCCO3)C1 (centres undefined)	.	.	-13%	.	-12%	.
Cc1ccccc1CN1[C@@H](Cc2ccccc2)COCCS1(=O)=O	0%	7%	?	-14	?	.
CCN(CC)S(=O)(=O)c1ccc(N(C)C)c(NC(=O)C2CCCC2)c1	-9%	-1%	-15%	-54*	-12%	0%
COc1ccc(/C=N/NC(=O)c2cc(-c3ccccc3OC(C)C)nc3ccccc23)cc1CN1CCOCC1	-20%	-24%	?	?	?	?
COc1cccc(CNC(=O)[C@@H]2CCCN2C(=O)[C@H]2CCCCN2C(=O)c2cccc3ccccc23)c1	-22%	-24%	?	-8	?	.
CCOC(=O)CN(C(=O)c1ccccc1[N+](=O)[O-])C(C)(C)C	22%	18%	-1%	12	2%	19%
SMILES	HT1080NT lethal	HT1080 IDH1KD tx	TDP1 cell CPT	IL-1B inflam inh	TDP1 cell noCPT	ELG1 repair inh
Cc1ccc(-n2nnnc2-c2cnc(N3CCCC3)nc2C(F)(F)F)cc1	-18%	?	23µM*	-25	12µM*	8%
CN(C)CCNS(=O)(=O)c1ccc(N2CCN(c3ccc(F)cc3)CC2)c([N+](=O)[O-])c1	?	18µM*	13µM*	-73*	13µM*	-6%
O=C1CCC[C@@H]2[C@@H](Cc3ccccc3)[C@@H](Nc3ccccc3)C[C@@H]3CCN1[C@@H]32	.	.	?	.	11µM*	.
COc1ncnc2c1ncn2CCCN1CCN(c2ccccn2)CC1	1%	0%	-14%	5	-28%	.
COc1cccc(N2CCN(C(=O)c3ccc(Cn4c(=O)[nH]c5cc(OC)c(OC)cc5c4=O)cc3)CC2)c1	.	.	9.2µM*	.	4.1µM*	.
COC(=O)c1cn([C@@H]2C[C@@H](C(=O)Nc3cccc(SC)c3)N(C3CCCCCC3)C2)nn1	.	.	4%[9.04 µM]	.	-19%	.
O=C(COC(=O)c1ccccc1O)NCCc1c[nH]c2ccccc12	-4%	-2%	-27%	-1	?	1%
O=c1nccc(N/N=C/c2ccccc2O)[nH]1	1.2µM*	?	0.23µM*	47	0.33µM*	?
COc1ccc(S(=O)(=O)Nc2ccc3c(c2)n(C)c(=O)n3C)cc1F	?	-18%	23µM*	-14	?	?
COc1ccc(N2CCN(CC(=O)Nc3cccc(S(=O)(=O)N4CCOCC4)c3)CC2)cc1	-5%	-1%	?	16	9.2µM*	-11%
CCn1c(SCC(=O)Nc2cc3oc4ccccc4c3cc2OC)nnc1-c1cccs1	10%	3%	?	0	?	18µM*
Cc1ccc(-n2c(=O)c3c(C)c(C(=O)N(C)C)sc3n(CC(=O)C(C)(C)C)c2=O)cc1C	.	.	-24%	.	-15%	.
CN1CC2(Cc3c1ccc1ccccc31)C(=O)OC(C)(C)OC2=O	23µM*	?	?	0	?	?

Screening data as filed in PubChem.
